Values without a mark were called inactive. Active and inactive are the calls of the source. How the calls were made is not given here.
Each molecule was assayed on HIV-1 nucleocapsid protein NCp7 (binding to TG oligonucleotide) (assay: HIV Nucleocapsid (AID 346;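 further: potency is for inhibitors that block NC binding and lower polarization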)). Settings: HIV-1 NC / fluorescein-TGTGTGTG probe, fluorescence polarization.
Procedure, shortened: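 Fluorescence polarization binding of 100 nM HIV-1 NC to 10 nM fluorescein-labelled TG4xF oligonucleotide. Buffer was Hepes pH 7.5 with 250mM NaCl, 1uM ZnCl2, TCEP and 2-mercaptoethanol. Compounds were incubated 1 hr at room temperature before the read.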
Potency means the concentration at half of the fitted maximal effect.

Row | Compound | Potency
1 | COc1ccccc1-c1ccc2ncnc(N3CCN(C)CC3)c2c1 | > 20 µM
2 | CN(C)c1ccc(-c2nccc(Nc3ccc(F)cc3)n2)cc1 | > 20 µM
3 | COc1ccc(-c2nc3cnc(Nc4cccc(OC)c4)nc3n(Cc3cccs3)c2=O)cc1 | 0.247 µM (active)
4 | COc1ccc(Oc2ncc3nc(C)c(=O)n(CCC#N)c3n2)cc1 | > 20 µM
5 | COc1ncc2nc(-c3cn(C)c4ccccc34)c(=O)n(CCC#N)c2n1 | > 20 µM
6 | COc1ccc(CNc2ncnc3ccc(-c4cccnc4)cc23)c(OC)c1 | > 20 µM
7 | CC(=O)N1CCC2(CC1)CN(C(c1ccccc1)c1ccccc1)C2 | > 20 µM
8 | N#Cc1ccc(CN2CC[C@@]3(CCCN(C(=O)c4cnccn4)C3)C2)cc1 | > 20 µM
9 | COc1ccc(C(=O)N2CCC[C@@]3(CCN(C(=O)Nc4cccc(F)c4)C3)C2)cc1 | > 20 µM
10 | FC(F)(F)c1ccccc1-c1nccc(NCc2ccccc2)n1 | > 20 µM
11 | O=C(Nc1ccccc1)N1CCCC2(CCNCC2)C1 | > 20 µM
12 | O=c1c(CCc2ccccc2)nc2cnc(N3CCNCC3)nc2n1CCc1ccccc1 | > 20 µM
13 | COc1ccc(CNc2ccnc(-c3ccccc3OC)n2)c(OC)c1 | > 20 µM
14 | COc1ccc(-n2c(=O)c(-c3ccccc3)nc3cnc(N4CCOCC4)nc32)cc1 | > 20 µM
15 | COC(=O)N1CCC2(CC1)CN(c1ccccn1)C2 | > 20 µM
